This is part of a sample that, as a whole, favours compounds with a hit. Of some 79,000 tested, about 15% had one in any assay. A number with no mark means an inactive call. Calls of active or inactive are those of the source. No stated cut-off is given here; in the data, active means growth inhibition above about 70%; inactive means the rest.
Key:
[1] = NCI Yeast Anticancer Drug Screen. Data for the rad50 strain (AID 155);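 further: 0% = growth of vehicle-only cultures of the same strain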; settings: S. cerevisiae rad50 strain growth inhibition, stronger effect = higher value
Summary of the method: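 Genetically altered yeast (DNA repair pathway); compound treatment; growth inhibition vs vehicle ctrl.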

[2] = NCI Yeast Anticancer Drug Screen. Data for the mec2-1 strain (AID 157); settings: S. cerevisiae mec2-1 strain, stronger effect = higher value
Summary of the method: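 Compounds were applied to mec2-1 yeast cells. Their growth was then compared with that of vehicle-treated cultures to give growth inhibition.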

[3] = NCI Yeast Anticancer Drug Screen. Data for the sgs1 mgt1 strain (AID 161);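 further: 0% = growth of cultures given vehicle only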; settings: S. cerevisiae sgs1 mgt1 strain, stronger effect = higher value
Summary of the method: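 Yeast cells carrying a defined DNA-repair defect were exposed to test compounds. Growth inhibition was measured relative to vehicle-treated controls.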

[4] = NCI Yeast Anticancer Drug Screen. Data for the cln2 rad14 strain (AID 165);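 further: 0% = growth equal to vehicle treated cultures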; settings: S. cerevisiae cln2 rad14 strain, stronger effect = higher value
Summary of the method: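 Strain: cln2 rad14 yeast, altered in cell cycle control and DNA damage repair. Read-out: growth inhibition vs vehicle.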

[5] = NCI Yeast Anticancer Drug Screen. Data for the bub3 strain (AID 167); settings: S. cerevisiae bub3 mutant strain, stronger effect = higher value
Summary of the method: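 Yeast carrying a defined mutation is treated with each compound, and growth is compared with that of vehicle-exposed cells to give inhibition.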

[6] = NCI Yeast Anticancer Drug Screen. Data for the mlh1 rad18 strain (AID 175); settings: S. cerevisiae mlh1 rad18 strain growth inhibition, stronger effect = higher value
Summary of the method: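 A repair-deficient yeast strain is exposed to test compound, and growth is scored relative to vehicle-treated controls.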

[7] = at 5.0 µM (retest, dose inferred, filed as 0.5)
[8] = at 50.0 µM (retest, dose inferred, filed as 5.0)

Compound	growth inhibition [1, 7]	growth inhibition [1, 8]	growth inhibition ([1]; at 50.0 µM)	growth inhibition [2, 7]	growth inhibition [2, 8]	growth inhibition ([2]; at 50.0 µM)	growth inhibition [3, 7]	growth inhibition [3, 8]	growth inhibition ([3]; at 50.0 µM)	growth inhibition [4, 7]	growth inhibition [4, 8]	growth inhibition ([4]; at 50.0 µM)	growth inhibition [5, 7]	growth inhibition [5, 8]	growth inhibition ([5]; at 50.0 µM)	growth inhibition [6, 7]	growth inhibition [6, 8]	growth inhibition ([6]; at 50.0 µM)
CC(=O)Nc1cccc(C(=O)O)c1	6%	-2%	1.3%	-1%	-4%	0%	-5%	1%	5.75%	4%	-1%	39.9%	4%	7%	8.6%	1%	-3%	-16.6%
CCCCCCCCCCCCCC(=O)NO	97% (active)	97% (active)	89.2% (active)	99% (active)	98% (active)	91.3% (active)	99% (active)	98% (active)	92.8% (active)	89% (active)	96% (active)	88.2% (active)	99% (active)	98% (active)	90.2% (active)	99% (active)	97% (active)	89.1% (active)
CNCC(OB(c1ccccc1)c1ccccc1)c1ccccc1 (stereo not given)	4%	99% (active)	-22.9%	12%	99% (active)	-5.2%	1%	95% (active)	61.7%	9%	99% (active)	-26.6%	-7%	99% (active)	5.75%	0%	99% (active)	44.1%
Cc1c[nH]c(=O)n(CC(=O)C2CCC3C4CCC5=CC(=O)CCC5(C)C4CCC23C)c1=O (stereo not given)	11%	30%	48.2%	0%	-11%	43.6%	-1%	26%	47.4%	-1%	4%	46.6%	0%	17%	41.1%	1%	20%	43.3%
COc1cccc(=O)cc1	5%	86% (active)	83.3% (active)	12%	51%	26.4%	11%	83% (active)	93.5% (active)	7%	32%	19.4%	3%	85% (active)	92.9% (active)	3%	94% (active)	76.4% (active)
OC(C/C(CNNc1ccccc1)=N/Nc1ccccc1)(C(F)(F)F)C(F)(F)F	6%	-9%	71.2% (active)	-2%	76% (active)	83.8% (active)	-6%	5%	69.2%	2%	75% (active)	55.4%	-1%	59%	74.6% (active)	14%	78% (active)	89% (active)
NSc1ccc(N)s1	-1%	11%	37%	6%	12%	28.9%	1%	13%	50.6%	-7%	6%	36.9%	-3%	14%	87.7% (active)	-1%	12%	58.6%
O=S1CCS(=O)C1c1ccccc1 (stereo not given)	-1%	28%	85.3% (active)	-6%	26%	61%	-5%	33%	54%	-18%	8%	-11.1%	-14%	38%	67.8%	2%	39%	37.7%
CCOC(=O)[C@@H](F)[C@H](Br)C(=O)OCC	86% (active)	99% (active)	89.2% (active)	58%	100% (active)	93.2% (active)	75% (active)	100% (active)	88.4% (active)	55%	100% (active)	89.2% (active)	88% (active)	100% (active)	84.7% (active)	80% (active)	99% (active)	93.2% (active)
Cc1ccccc1C[n+]1ccccc1Br	11%	87% (active)	94.3% (active)	9%	79% (active)	60.6%	12%	78% (active)	64.6%	-4%	74% (active)	32%	-12%	77% (active)	59.6%	15%	90% (active)	54.4%
Clc1ccc(-c2nnc(-c3ccccn3)o2)c(Cl)c1	4%	99% (active)	99.2% (active)	-1%	80% (active)	28.1%	0%	99% (active)	99.2% (active)	-2%	83% (active)	92.7% (active)	1%	94% (active)	70.1% (active)	1%	96% (active)	99.4% (active)
O=c1cccccc1[O-].O=c1cccccc1[O-].O=c1cccccc1[O-].[Ce+3]	31%	31%	90% (active)	20%	20%	92% (active)	13%	13%	85% (active)	16%	16%	90.4% (active)	10%	10%	91.2% (active)	26%	26%	88.5% (active)
c1ccc(OCC2c3ccccc3Nc3ccccc32)cc1	98% (active)	97% (active)	71.9% (active)	99% (active)	98% (active)	28.6%	99% (active)	97% (active)	26.9%	99% (active)	96% (active)	-51.8%	92% (active)	97% (active)	-0.2%	99% (active)	95% (active)	67.2%
CC(C(=O)c1ccc2cc(Br)c3ccccc3c2c1)N(C)C (stereo not given)	-6%	99% (active)	99.4% (active)	1%	99% (active)	98.5% (active)	-14%	100% (active)	99.2% (active)	-5%	99% (active)	99.5% (active)	25%	99% (active)	99.4% (active)	5%	99% (active)	99.3% (active)
O=P(N=P(c1ccccc1)(c1ccccc1)c1ccccc1)(c1ccccc1)c1ccccc1	70% (active)	96% (active)	88% (active)	60%	99% (active)	91.6% (active)	49%	99% (active)	79% (active)	40%	98% (active)	92.5% (active)	62%	99% (active)	87.2% (active)	71% (active)	98% (active)	88.7% (active)
COc1cccc(C2c3cc4c(cc3OC(N3CCCC3)C2C)OCO4)c1 (stereo not given)	-16%	74% (active)	85.2% (active)	-34%	82% (active)	82% (active)	-27%	54%	77.8% (active)	-15%	67%	76.3% (active)	-30%	88% (active)	85% (active)	-32%	72% (active)	80.1% (active)
CCOC(=O)C(=C=Cc1cccs1)C(=O)c1ccccc1	16%	84% (active)	87% (active)	-14%	95% (active)	90.5% (active)	3%	92% (active)	90.8% (active)	-10%	91% (active)	90.7% (active)	-13%	97% (active)	89.8% (active)	-10%	94% (active)	83.9% (active)
CC1=C(C(=O)Nc2ccc(C)cc2C)C(c2cccc([N+](=O)[O-])c2)C(C(=O)Nc2ccc(C)cc2C)=C(C)N1	-17%	50%	28.6%	12%	74% (active)	38.5%	-4%	47%	33%	10%	42%	36.6%	14%	69%	37.2%	4%	44%	41.1%
O=C1C=C(Cl)C(=O)C2=C1CCCC2	10%	89% (active)	95.2% (active)	11%	98% (active)	70.8% (active)	8%	98% (active)	61.1%	-1%	48%	59.2%	1%	98% (active)	99.2% (active)	20%	98% (active)	93.9% (active)
CC1CCN(SSc2nc3ccccc3s2)CC1	31%	91% (active)	28.4%	36%	94% (active)	80.5% (active)	51%	96% (active)	77.4% (active)	44%	70% (active)	21.4%	61%	97% (active)	82% (active)	30%	73% (active)	79% (active)
